8 compounds from PubChem BioAssay (NCI) can be followed below.

This experiment can be described thus: NCI Yeast Anticancer Drug Screen. Data for the wt1 strain (AID 149).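 Further: 0% = growth of vehicle-treated wt1 cultures.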 As to conditions: S. cerevisiae wt1 strain (SPY 50644) growth inhibition, hits give high values. As for the experimental part:
Growth inhibition of yeast strains with defined genetic alterations is measured as a screen for potential anti-cancer activity. Selected strains with alterations in DNA damage repair or cell cycle control were exposed to compounds and growth inhibition was measured relative to vehicle treated controls. The strain used in this assay is wt1

Compounds without any hit were thinned out: in the full panel of roughly 79,000, 15% have a hit. A number with no mark means an inactive call. Active and inactive are the calls of the source. No stated cut-off is given here; in the data, active means growth inhibition above about 70%; inactive means the rest.

Turning to `OCC(CO)C(c1cccc2ccccc12)c1cccc2ccccc12`, the growth inhibition (at 1.2 µM) was -5%; the growth inhibition (at 3.7 µM) is 1%; the growth inhibition (at 11.0 µM) was 98% (active); the growth inhibition (at 33.0 µM) was 99% (active); the growth inhibition (at 100.0 µM) was 94% (active).
For `O=C(O)c1cc2ccccc2c2c1C(=O)c1ccccc1-2`, in that order: -4%, 16%, 47%, 94% (active) and 94% (active).
For `CC(C)=NOC(=O)Nc1ccc(Cl)cc1`, in that order: -24%, -27%, -21%, -18% and 14%.
Taken in the same sequence, the figures for `COc1ccc(NC(=O)CC2SC(=Nc3ccccc3C)NC2=O)c([N+](=O)[O-])c1` (stereo not given) were -1%, -1%, 1%, 10% and 36%.
For `O=C1OC(C2=CC(=O)c3ccccc3C2=O)C(Cl)=C1Cl` (stereo not given), the growth inhibition (at 1.2 µM) is 1%; the growth inhibition (at 3.7 µM) was 9%; the growth inhibition (at 11.0 µM) is 9%; the growth inhibition (at 33.0 µM) is 14%; the growth inhibition (at 100.0 µM) was 28%.
Take `Cc1cc(C(C)(C)CC(C)(C)C)ccc1O`: the growth inhibition is, setting by setting: (at 1.2 µM) -1%; (at 3.7 µM) -22%; (at 11.0 µM) 17%; (at 33.0 µM) 99% (active); (at 100.0 µM) 99% (active).
`CCOC1(c2cccc([N+](=O)[O-])c2)c2ccccc2Oc2ccccc21`: the growth inhibition is 2% (at 1.2 µM); 1% (at 3.7 µM); 4% (at 11.0 µM); 2% (at 33.0 µM); 3% (at 100.0 µM).
Turning to `Cc1nc(Nc2ccccc2[N+](=O)[O-])sc1C(=O)CC(=O)C(=O)Nc1c(C(C)C)cccc1C(C)C`, the growth inhibition (at 1.2 µM) was 2%; the growth inhibition (at 3.7 µM) was 4%; the growth inhibition (at 11.0 µM) was 3%; the growth inhibition (at 33.0 µM) is 5%; the growth inhibition (at 100.0 µM) is 4%.
